# According to the supplement of paper PMC4466140:
# B1: unnamed (peptide)
# chain: LKRITSPPLPPRADS
# Columns and labels:
# Test in all cases: SPOT peptide array binding signal intensity (averaged, normalized) (arbitrary units (background-subtracted, floor 0; scale differs between SH3 domains)); higher = stronger binding of the SH3 domain to the peptide
# AgAbp1 = molecular target: AgAbp1
# Description: (§1)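 GST-tagged SH3 domains from S. cerevisiae (Sc), A. gossypii (Ag), C. albicans (Ca) and S. pombe (Sp) were incubated at 10 ug/ml overnight at 4 C on cellulose SPOT membranes carrying 292 synthetic 15-mer peptides mined from the S. cerevisiae proteome (cysteines replaced by serines). Binding was detected with anti-GST antibody, HRP secondary and chemiluminescence, quantified with Genespotter, and reported as normalized spot intensities averaged over biological replicates.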
# AgBbc1 = molecular target: AgBbc1
# Description: as §1
# AgBem1-D1 = molecular target: AgBem1-D1
# Description: as §1
# AgBzz1-D1 = molecular target: AgBzz1-D1
# Description: as §1
# AgBzz1-D2 = molecular target: AgBzz1-D2
# Description: as §1
# AgCyk3 = molecular target: AgCyk3
# Description: as §1
# AgFus1 = molecular target: AgFus1
# Description: as §1
# AgHof1 = molecular target: AgHof1
# Description: as §1
# AgHse1 = molecular target: AgHse1
# Description: as §1
# AgLsb1 = molecular target: AgLsb1
# Description: as §1
# AgLsb4 = molecular target: AgLsb4
# Description: as §1
# AgMyo5 = molecular target: AgMyo5
# Description: as §1
# AgNbp2 = molecular target: AgNbp2
# Description: as §1
# AgRvs167 = molecular target: AgRvs167
# Description: as §1
# AgSho1 = molecular target: AgSho1
# Description: as §1
# AgSla1-D1-D2 = molecular target: AgSla1-D1-D2
# Description: as §1
# AgSla1-D3 = molecular target: AgSla1-D3
# Description: as §1
# CaAbp1-D1 = molecular target: CaAbp1-D1
# Description: as §1
# CaAbp1-D2 = molecular target: CaAbp1-D2
# Description: as §1
# CaBbc1 = molecular target: CaBbc1
# Description: as §1
# CaBem1-D1 = molecular target: CaBem1-D1
# Description: as §1
# CaBzz1-D1 = molecular target: CaBzz1-D1
# Description: as §1
# CaBzz1-D2 = molecular target: CaBzz1-D2
# Description: as §1
# CaCyk3 = molecular target: CaCyk3
# Description: as §1
# CaFus1 = molecular target: CaFus1
# Description: as §1
# CaHof1 = molecular target: CaHof1
# Description: as §1
# CaHse1 = molecular target: CaHse1
# Description: as §1
# CaLsb1 = molecular target: CaLsb1
# Description: as §1
# CaLsb4 = molecular target: CaLsb4
# Description: as §1
# CaMyo5 = molecular target: CaMyo5
# Description: as §1
# CaNbp2 = molecular target: CaNbp2
# Description: as §1
# CaRvs167 = molecular target: CaRvs167
# Description: as §1
# CaRvs167-3 = molecular target: CaRvs167-3
# Description: as §1
# CaSho1 = molecular target: CaSho1
# Description: as §1
# CaSla1-D1-D2 = molecular target: CaSla1-D1-D2
# Description: as §1
# CaSla1-D3 = molecular target: CaSla1-D3
# Description: as §1
# ScAbp1 = molecular target: ScAbp1
# Description: as §1
# ScBbc1 = molecular target: ScBbc1
# Description: as §1
# ScBem1-D1 = molecular target: ScBem1-D1
# Description: as §1
# ScBzz1-D1 = molecular target: ScBzz1-D1
# Description: as §1
# ScBzz1-D2 = molecular target: ScBzz1-D2
# Description: as §1
# ScCyk3 = molecular target: ScCyk3
# Description: as §1
# ScFus1 = molecular target: ScFus1
# Description: as §1
# ScHof1 = molecular target: ScHof1
# Description: as §1
# ScHse1 = molecular target: ScHse1
# Description: as §1
# ScLsb1 = molecular target: ScLsb1
# Description: as §1
# ScLsb2 = molecular target: ScLsb2
# Description: as §1
# ScLsb3 = molecular target: ScLsb3
# Description: as §1
# ScLsb4 = molecular target: ScLsb4
# Description: as §1
# ScMyo3 = molecular target: ScMyo3
# Description: as §1
# ScMyo5 = molecular target: ScMyo5
# Description: as §1
# ScNbp2 = molecular target: ScNbp2
# Description: as §1
# ScPex13 = molecular target: ScPex13
# Description: as §1
# ScRvs167 = molecular target: ScRvs167
# Description: as §1
# ScSho1 = molecular target: ScSho1
# Description: as §1
# ScSla1-D1-D2 = molecular target: ScSla1-D1-D2
# Description: as §1
# ScSla1-D3 = molecular target: ScSla1-D3
# Description: as §1
# SpAbp1-D1 = molecular target: SpAbp1-D1
# Description: as §1
# SpBbc1 = molecular target: SpBbc1
# Description: as §1
# SpBzz1-D1 = molecular target: SpBzz1-D1
# Description: as §1
# SpBzz1-D2 = molecular target: SpBzz1-D2
# Description: as §1
# SpCyk3 = molecular target: SpCyk3
# Description: as §1
# SpHof1 = molecular target: SpHof1
# Description: as §1
# SpHof1-2 = molecular target: SpHof1-2
# Description: as §1
# SpHof1-3 = molecular target: SpHof1-3
# Description: as §1
# SpHse1 = molecular target: SpHse1
# Description: as §1
# SpLsb1 = molecular target: SpLsb1
# Description: as §1
# SpLsb4 = molecular target: SpLsb4
# Description: as §1
# SpMyo1 = molecular target: SpMyo1
# Description: as §1
# SpNbp2 = molecular target: SpNbp2
# Description: as §1
# SpPex13 = molecular target: SpPex13
# Description: as §1
# SpRvs167 = molecular target: SpRvs167
# Description: as §1
# SpSla1-D1-D2 = molecular target: SpSla1-D1-D2
# Description: as §1
# SpSla1-D3 = molecular target: SpSla1-D3
# Description: as §1
binder,measurement,setting,value
B1,SPOT peptide array binding signal intensity,AgAbp1,20.5
same,SPOT peptide array binding signal intensity,AgBbc1,427
same,SPOT peptide array binding signal intensity,AgBem1-D1,59
same,SPOT peptide array binding signal intensity,AgBzz1-D1,87.5
same,SPOT peptide array binding signal intensity,AgBzz1-D2,82
same,SPOT peptide array binding signal intensity,AgCyk3,1
same,SPOT peptide array binding signal intensity,AgFus1,2
same,SPOT peptide array binding signal intensity,AgHof1,678
same,SPOT peptide array binding signal intensity,AgHse1,49
same,SPOT peptide array binding signal intensity,AgLsb1,1010
same,SPOT peptide array binding signal intensity,AgLsb4,5100
same,SPOT peptide array binding signal intensity,AgMyo5,3.25
same,SPOT peptide array binding signal intensity,AgNbp2,22
same,SPOT peptide array binding signal intensity,AgRvs167,1890
same,SPOT peptide array binding signal intensity,AgSho1,4
same,SPOT peptide array binding signal intensity,AgSla1-D1-D2,≤ 0
same,SPOT peptide array binding signal intensity,AgSla1-D3,4.75
same,SPOT peptide array binding signal intensity,CaAbp1-D1,134
same,SPOT peptide array binding signal intensity,CaAbp1-D2,96
same,SPOT peptide array binding signal intensity,CaBbc1,1010
same,SPOT peptide array binding signal intensity,CaBem1-D1,24.5
same,SPOT peptide array binding signal intensity,CaBzz1-D1,1940
same,SPOT peptide array binding signal intensity,CaBzz1-D2,423
same,SPOT peptide array binding signal intensity,CaCyk3,25.5
same,SPOT peptide array binding signal intensity,CaFus1,99.5
same,SPOT peptide array binding signal intensity,CaHof1,4.25
same,SPOT peptide array binding signal intensity,CaHse1,124
same,SPOT peptide array binding signal intensity,CaLsb1,1.5
same,SPOT peptide array binding signal intensity,CaLsb4,6040
same,SPOT peptide array binding signal intensity,CaMyo5,2.5
same,SPOT peptide array binding signal intensity,CaNbp2,47
same,SPOT peptide array binding signal intensity,CaRvs167,2070
same,SPOT peptide array binding signal intensity,CaRvs167-3,9.5
same,SPOT peptide array binding signal intensity,CaSho1,9.5
same,SPOT peptide array binding signal intensity,CaSla1-D1-D2,244
same,SPOT peptide array binding signal intensity,CaSla1-D3,2
same,SPOT peptide array binding signal intensity,ScAbp1,16.5
same,SPOT peptide array binding signal intensity,ScBbc1,35.2
same,SPOT peptide array binding signal intensity,ScBem1-D1,10
same,SPOT peptide array binding signal intensity,ScBzz1-D1,56
same,SPOT peptide array binding signal intensity,ScBzz1-D2,18
same,SPOT peptide array binding signal intensity,ScCyk3,2
same,SPOT peptide array binding signal intensity,ScFus1,1
same,SPOT peptide array binding signal intensity,ScHof1,234
same,SPOT peptide array binding signal intensity,ScHse1,91.5
same,SPOT peptide array binding signal intensity,ScLsb1,661
same,SPOT peptide array binding signal intensity,ScLsb2,1120
same,SPOT peptide array binding signal intensity,ScLsb3,7910
same,SPOT peptide array binding signal intensity,ScLsb4,5640
same,SPOT peptide array binding signal intensity,ScMyo3,24
same,SPOT peptide array binding signal intensity,ScMyo5,≤ 0
same,SPOT peptide array binding signal intensity,ScNbp2,77.5
same,SPOT peptide array binding signal intensity,ScPex13,2230
same,SPOT peptide array binding signal intensity,ScRvs167,3220
same,SPOT peptide array binding signal intensity,ScSho1,270
same,SPOT peptide array binding signal intensity,ScSla1-D1-D2,492
same,SPOT peptide array binding signal intensity,ScSla1-D3,36.2
same,SPOT peptide array binding signal intensity,SpAbp1-D1,118
same,SPOT peptide array binding signal intensity,SpBbc1,3
same,SPOT peptide array binding signal intensity,SpBzz1-D1,1080
same,SPOT peptide array binding signal intensity,SpBzz1-D2,1.75
same,SPOT peptide array binding signal intensity,SpCyk3,3
same,SPOT peptide array binding signal intensity,SpHof1,168
same,SPOT peptide array binding signal intensity,SpHof1-2,17.2
same,SPOT peptide array binding signal intensity,SpHof1-3,140
same,SPOT peptide array binding signal intensity,SpHse1,47.5
same,SPOT peptide array binding signal intensity,SpLsb1,1600
same,SPOT peptide array binding signal intensity,SpLsb4,4790
same,SPOT peptide array binding signal intensity,SpMyo1,102
same,SPOT peptide array binding signal intensity,SpNbp2,≤ 0
same,SPOT peptide array binding signal intensity,SpPex13,≤ 0
same,SPOT peptide array binding signal intensity,SpRvs167,3150
same,SPOT peptide array binding signal intensity,SpSla1-D1-D2,1
same,SPOT peptide array binding signal intensity,SpSla1-D3,1.5
